# Measurements from article PMC7862700, “An all-to-all approach to the identification of sequence-specific readers for epigenetic DNA modifications on cytosine”.
# Legend:
# Assay in all cases: DAPPL (digital affinity profiling via proximity ligation, sequencing); 10 mM Tris-HCl pH 7.5, 50 mM NaCl, 1 mM DTT, 4% glycerol, room temperature, 30 min; GST-TFs on glutathione beads, 16-mer random dsDNA library, 0.1% formaldehyde crosslink after washing; high values mean tight binding
# FEV = target: T1, FEV (Homo sapiens, UniProt Q99581 1-238); details: protein: recombinant; tags: N-terminal GST; dsDNA, one strand shown
# T1 sequence: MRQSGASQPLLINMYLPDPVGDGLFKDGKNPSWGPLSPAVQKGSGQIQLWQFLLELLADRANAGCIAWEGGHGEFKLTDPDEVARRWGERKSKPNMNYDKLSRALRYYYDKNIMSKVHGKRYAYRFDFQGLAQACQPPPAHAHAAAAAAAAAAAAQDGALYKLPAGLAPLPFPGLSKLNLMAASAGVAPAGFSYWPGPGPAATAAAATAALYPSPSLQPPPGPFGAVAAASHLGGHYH
# Method in brief: (§1)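 After expression in yeast as GST fusions, human transcription factors were bound to glutathione beads, DNA-barcoded and mixed with a tag-only sample. The pools were incubated with 200 nmole of a 16-mer random double-stranded DNA library in Tris/NaCl/DTT/glycerol buffer (30 min, room temperature), washed and crosslinked with 0.1% formaldehyde. Proximity ligation with BsaI/T4 ligase ran for 1 h at 37 °C, before PCR amplification and sequencing on an Illumina NextSeq500. Binding signal is a hexamer's read frequency for a factor divided by its frequency for the tag-only sample.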
# ETV5 = ETV5 (Homo sapiens, UniProt P41161 1-510); details: protein: recombinant; tags: N-terminal GST; dsDNA, one strand shown
# Method in brief: as §1
# HSF1 = HSF1 (Homo sapiens, UniProt Q00613 1-529); details: protein: recombinant; tags: N-terminal GST; chain copies: 3; dsDNA, one strand shown
# Method in brief: as §1
# SPIC = target: T2, SPIC (Homo sapiens, UniProt Q8N5J4 1-248); details: protein: recombinant; tags: N-terminal GST; dsDNA, one strand shown
# T2 sequence: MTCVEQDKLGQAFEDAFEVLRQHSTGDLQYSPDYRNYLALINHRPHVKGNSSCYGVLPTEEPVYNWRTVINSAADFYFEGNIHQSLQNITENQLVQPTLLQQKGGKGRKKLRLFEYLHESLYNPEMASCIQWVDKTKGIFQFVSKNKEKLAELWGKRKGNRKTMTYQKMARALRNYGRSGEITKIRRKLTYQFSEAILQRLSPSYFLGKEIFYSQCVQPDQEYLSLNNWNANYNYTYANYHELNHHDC
# Method in brief: as §1
# ELF4 = ELF4 (Homo sapiens, UniProt Q99607 1-663); details: protein: recombinant; tags: N-terminal GST; dsDNA, one strand shown
# Method in brief: as §1
# ELK4 = target: T3, ELK4 (Homo sapiens, UniProt P28324-2 1-405); details: protein: recombinant; tags: N-terminal GST; dsDNA, one strand shown
# T3 sequence: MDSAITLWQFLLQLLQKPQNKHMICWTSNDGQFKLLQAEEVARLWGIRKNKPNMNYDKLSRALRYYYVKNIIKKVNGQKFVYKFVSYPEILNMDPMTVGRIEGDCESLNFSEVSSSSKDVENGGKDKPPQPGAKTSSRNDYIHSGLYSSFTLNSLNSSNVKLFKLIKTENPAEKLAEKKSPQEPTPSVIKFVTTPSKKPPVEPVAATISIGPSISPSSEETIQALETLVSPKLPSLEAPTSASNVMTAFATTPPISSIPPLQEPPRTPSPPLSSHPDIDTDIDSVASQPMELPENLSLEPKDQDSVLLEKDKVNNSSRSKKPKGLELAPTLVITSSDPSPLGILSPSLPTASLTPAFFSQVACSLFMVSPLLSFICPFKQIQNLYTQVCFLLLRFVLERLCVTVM
# Method in brief: as §1
# ETV2 = target: T4, ETV2 (Homo sapiens, UniProt O00321 1-342); details: protein: recombinant; tags: N-terminal GST; dsDNA, one strand shown
# T4 sequence: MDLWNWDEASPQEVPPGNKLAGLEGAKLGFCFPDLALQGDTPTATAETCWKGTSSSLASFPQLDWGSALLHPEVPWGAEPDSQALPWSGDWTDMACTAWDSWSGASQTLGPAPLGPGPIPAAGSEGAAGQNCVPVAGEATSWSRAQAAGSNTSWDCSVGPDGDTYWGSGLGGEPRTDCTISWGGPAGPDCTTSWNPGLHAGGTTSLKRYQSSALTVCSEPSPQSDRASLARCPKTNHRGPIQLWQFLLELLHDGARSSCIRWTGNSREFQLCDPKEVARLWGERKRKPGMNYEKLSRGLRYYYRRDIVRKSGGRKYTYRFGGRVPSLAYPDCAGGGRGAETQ
# Method in brief: as §1
# ELF3 = target: T5, ELF3 (Homo sapiens, UniProt P78545 1-371); details: protein: recombinant; tags: N-terminal GST; dsDNA, one strand shown
# T5 sequence: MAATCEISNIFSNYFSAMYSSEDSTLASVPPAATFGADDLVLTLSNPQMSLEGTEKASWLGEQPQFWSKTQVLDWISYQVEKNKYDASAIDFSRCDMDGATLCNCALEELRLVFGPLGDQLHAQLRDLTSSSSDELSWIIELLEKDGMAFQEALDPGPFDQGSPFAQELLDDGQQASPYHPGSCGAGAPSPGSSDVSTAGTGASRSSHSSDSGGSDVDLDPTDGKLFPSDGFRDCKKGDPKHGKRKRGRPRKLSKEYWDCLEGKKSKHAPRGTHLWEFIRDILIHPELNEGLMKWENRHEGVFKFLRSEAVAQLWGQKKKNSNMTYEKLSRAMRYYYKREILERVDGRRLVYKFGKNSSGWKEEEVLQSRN
# Method in brief: as §1
# CRX = CRX (Homo sapiens, UniProt O43186 1-299); details: protein: recombinant; tags: N-terminal GST; dsDNA, one strand shown
# Method in brief: as §1
# ETV1 = ETV1 (Homo sapiens, UniProt P50549 1-477); details: protein: recombinant; tags: N-terminal GST; dsDNA, one strand shown
# Method in brief: as §1
# Sequence of HSF1 (Q00613 whole entry): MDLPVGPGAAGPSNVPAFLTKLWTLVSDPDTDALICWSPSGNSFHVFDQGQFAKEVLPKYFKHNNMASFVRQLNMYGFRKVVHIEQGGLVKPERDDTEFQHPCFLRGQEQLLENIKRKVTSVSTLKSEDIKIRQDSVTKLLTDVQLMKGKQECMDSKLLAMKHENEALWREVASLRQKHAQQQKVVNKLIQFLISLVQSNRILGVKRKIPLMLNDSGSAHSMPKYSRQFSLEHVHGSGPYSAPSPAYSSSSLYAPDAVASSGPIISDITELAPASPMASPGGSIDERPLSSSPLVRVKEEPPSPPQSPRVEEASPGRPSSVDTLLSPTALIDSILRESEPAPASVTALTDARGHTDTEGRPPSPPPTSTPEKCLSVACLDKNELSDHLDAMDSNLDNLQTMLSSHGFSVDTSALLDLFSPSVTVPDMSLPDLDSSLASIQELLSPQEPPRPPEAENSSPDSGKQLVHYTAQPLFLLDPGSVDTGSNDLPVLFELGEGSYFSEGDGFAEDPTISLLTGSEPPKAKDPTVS
# Sequence of ETV5 (P41161 whole entry): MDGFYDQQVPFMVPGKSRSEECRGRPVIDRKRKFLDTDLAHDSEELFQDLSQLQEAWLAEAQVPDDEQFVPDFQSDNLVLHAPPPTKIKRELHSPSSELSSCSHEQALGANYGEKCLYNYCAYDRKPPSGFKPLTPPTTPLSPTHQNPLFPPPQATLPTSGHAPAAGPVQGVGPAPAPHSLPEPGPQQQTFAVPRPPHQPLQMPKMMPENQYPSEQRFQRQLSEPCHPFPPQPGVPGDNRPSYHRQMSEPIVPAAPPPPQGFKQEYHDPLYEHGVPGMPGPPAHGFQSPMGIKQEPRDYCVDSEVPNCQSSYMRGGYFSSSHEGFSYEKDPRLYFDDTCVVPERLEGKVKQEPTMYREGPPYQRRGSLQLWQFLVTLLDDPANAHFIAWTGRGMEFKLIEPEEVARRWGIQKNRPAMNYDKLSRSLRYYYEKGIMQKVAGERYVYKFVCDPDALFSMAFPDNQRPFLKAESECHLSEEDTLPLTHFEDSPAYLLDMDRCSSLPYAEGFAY
# Sequence of ELF4 (Q99607 whole entry): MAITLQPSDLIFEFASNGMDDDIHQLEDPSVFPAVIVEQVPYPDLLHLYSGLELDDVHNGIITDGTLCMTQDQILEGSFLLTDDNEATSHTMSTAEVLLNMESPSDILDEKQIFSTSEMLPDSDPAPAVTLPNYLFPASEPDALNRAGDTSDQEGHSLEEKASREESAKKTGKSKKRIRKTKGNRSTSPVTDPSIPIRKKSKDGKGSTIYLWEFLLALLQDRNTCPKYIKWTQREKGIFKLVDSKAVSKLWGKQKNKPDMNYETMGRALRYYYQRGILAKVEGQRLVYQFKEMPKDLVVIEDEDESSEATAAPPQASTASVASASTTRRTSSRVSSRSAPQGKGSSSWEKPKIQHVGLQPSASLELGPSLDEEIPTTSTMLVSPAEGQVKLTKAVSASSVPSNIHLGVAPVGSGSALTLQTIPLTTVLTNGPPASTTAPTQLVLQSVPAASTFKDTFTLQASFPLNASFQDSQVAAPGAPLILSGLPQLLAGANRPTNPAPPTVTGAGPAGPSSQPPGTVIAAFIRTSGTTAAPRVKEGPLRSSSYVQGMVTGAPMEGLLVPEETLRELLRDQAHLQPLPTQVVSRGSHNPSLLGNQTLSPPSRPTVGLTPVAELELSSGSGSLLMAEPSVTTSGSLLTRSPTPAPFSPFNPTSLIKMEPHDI
# Sequence of ETV1 (P50549 whole entry): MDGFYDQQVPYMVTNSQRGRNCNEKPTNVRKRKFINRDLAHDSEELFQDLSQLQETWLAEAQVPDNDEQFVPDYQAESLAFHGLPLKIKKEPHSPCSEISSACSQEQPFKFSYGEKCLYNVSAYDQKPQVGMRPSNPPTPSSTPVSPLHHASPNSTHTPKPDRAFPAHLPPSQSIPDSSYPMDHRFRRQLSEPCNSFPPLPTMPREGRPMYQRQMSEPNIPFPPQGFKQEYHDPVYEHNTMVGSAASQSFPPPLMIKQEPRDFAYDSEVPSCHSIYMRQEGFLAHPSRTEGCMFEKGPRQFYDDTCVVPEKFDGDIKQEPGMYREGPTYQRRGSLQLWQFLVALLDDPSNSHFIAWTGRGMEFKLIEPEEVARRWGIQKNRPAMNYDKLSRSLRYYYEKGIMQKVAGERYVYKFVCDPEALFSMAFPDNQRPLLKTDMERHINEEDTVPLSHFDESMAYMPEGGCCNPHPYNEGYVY
# Sequence of CRX (O43186 whole entry): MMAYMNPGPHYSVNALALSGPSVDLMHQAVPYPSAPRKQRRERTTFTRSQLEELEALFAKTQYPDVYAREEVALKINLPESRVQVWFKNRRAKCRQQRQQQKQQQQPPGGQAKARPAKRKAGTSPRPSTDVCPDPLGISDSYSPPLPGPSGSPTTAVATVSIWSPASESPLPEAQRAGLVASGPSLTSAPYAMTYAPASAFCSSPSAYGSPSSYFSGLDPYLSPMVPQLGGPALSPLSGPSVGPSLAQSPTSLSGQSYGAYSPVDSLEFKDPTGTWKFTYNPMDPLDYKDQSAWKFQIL
sequence,measurement,setting,value
CCCCAT,binding signal,FEV,"1.2 fold enrichment (6-mer frequency, TF over GST control)"
same,binding signal,ETV5,"1.34 fold enrichment (6-mer frequency, TF over GST control)"
same,binding signal,HSF1,"1.1 fold enrichment (6-mer frequency, TF over GST control)"
same,binding signal,SPIC,"1.41 fold enrichment (6-mer frequency, TF over GST control)"
same,binding signal,ELF4,"1.34 fold enrichment (6-mer frequency, TF over GST control)"
same,binding signal,ELK4,"1.22 fold enrichment (6-mer frequency, TF over GST control)"
same,binding signal,ETV2,"1.52 fold enrichment (6-mer frequency, TF over GST control)"
same,binding signal,ELF3,"1.16 fold enrichment (6-mer frequency, TF over GST control)"
same,binding signal,CRX,"1.15 fold enrichment (6-mer frequency, TF over GST control)"
same,binding signal,ETV1,"1.37 fold enrichment (6-mer frequency, TF over GST control)"
